This is a sample that favours compounds with a hit; in the whole collection about 1.7% have one here.
FGF22 binding = binders of human FGF22 protein, primary screen, FGF22 synaptogenesis inhibitor project, biophysical, thermal shift, single point. recombinant FGF22 thermal shift, SYPRO orange fluorescence; percent of sucrose octasulfate shift, DMSO zero. AID 651658, 2012. activity (Tm shift, normalised), % at 9.99 µM. Fibroblast growth factor 22 (Homo sapiens), Q9HCT0. hit rate 1.5% among 340,000;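 active = mean Tm shift, scaled 0 neutral to 100 positive control, at about 1.3% or above, every replicate too, limit read from the data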
Target sequence (Q9HCT0 whole entry, looked up): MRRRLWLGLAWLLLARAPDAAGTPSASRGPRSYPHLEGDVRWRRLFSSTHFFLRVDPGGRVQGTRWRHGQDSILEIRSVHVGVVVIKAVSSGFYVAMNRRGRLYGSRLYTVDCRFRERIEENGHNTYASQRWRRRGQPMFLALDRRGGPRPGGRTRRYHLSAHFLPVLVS
CFTR F508del cor = F508del CFTR correction, initial screen, CFBE line, single point; CFBE cells, YFP halide quenching; stimulated with forskolin plus potentiator P3; % fluorescence drop versus neutral controls; hit rate 0.36% among 350,000; activity (quench increase), % at 7.58 µM; AID 720511, 2013;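 active = mean added fluorescence quench of at least 8% versus neutral control, with both replicates also reaching 8%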;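 also: cells transiently co-express mutant CFTR-F508del with the halide-sensitive YFP; corrector assay measuring rescue of mutant channel to the surface after 24 h compound exposure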
Vif imaging = HIV Vif self-association inhibitors, primary screen, imaging, HEK293T, single point; HEK293T cells, Vif self-association by quenched fluorescence, 24 h; inhibition, % at 7.49 µM; hit rate 0.35% among 340,000; AID 602346, 2012; in the data active = inhibition above about 50%, passing the limit was not always enough
Of the large screens only hits and unclear results are named; the others gave an inactive call.

O=C(O)c1cc(-c2ccc3c(c2)OCCO3)n[nH]1	FGF22 binding 43
Cn1c(NC(=O)c2ccc(Cl)cc2)cc(=O)n(C)c1=O	FGF22 binding 43.6
CCC(=O)N(C)C[C@@H]1Oc2cc(-c3cccc(F)c3)ccc2S(=O)(=O)N([C@H](C)CO)C[C@@H]1C	none (no result: Vif imaging)
COc1ccccc1CC(=O)NNC(=O)c1cccs1	FGF22 binding 43.7
CN(C)S(=O)(=O)n1cnc([C@H]2c3c(ncn3Cc3ccccc3)C[C@H]3COC(=O)[C@@H]32)c1	none
C[C@@H]1CN([C@H](C)CO)C(=O)Cc2cc(NC(=O)c3ccncc3)ccc2O[C@H]1CN(C)S(=O)(=O)c1ccccc1	none (no result: Vif imaging)
COc1ccc(S(=O)(=O)N2CC[C@@H]3[C@@H](CO)N(C)c4ccc(-c5ccc(F)cc5)cc4[C@@H]32)cc1	CFTR F508del cor 12.1 (no result: Vif imaging)
COc1cc(/C=N/NC(=O)c2cccc([N+](=O)[O-])c2)ccc1OC(=O)c1ccco1	FGF22 binding 43
COCC(=O)N1CC[C@@H]2[C@H](CO)Nc3ccc(C#Cc4ccccc4)cc3[C@@H]21	none (no result: Vif imaging)
O=C(CSC(=S)N1CCCC1)c1cc(Br)cc(Br)c1O	FGF22 binding 46 (no result: CFTR F508del cor, Vif imaging)
O=C(NCCN1CCN(c2ccccc2)CC1)c1cccn2c(=O)c3ccccc3nc12	none (no result: FGF22 binding, CFTR F508del cor)
O=C(C[C@@H]1CC[C@H](NC(=O)C2CCC2)[C@H](CO)O1)NCc1ccccc1Cl	none (no result: Vif imaging)
O=C(N/C(=C/c1cccs1)C(=O)N1CCCC1)c1ccccc1	none
CN(C)CC(=O)N1[C@H](C(=O)NC2CCC2)[C@@H](CO)[C@@H]2Cn3c(ccc(-c4ccccc4)c3=O)[C@@H]21	none (no result: CFTR F508del cor, Vif imaging)
C[C@@H]1CN([C@H](C)CO)C(=O)Cc2cc(NC(=O)Nc3ccc(F)cc3)ccc2O[C@@H]1CN(C)S(=O)(=O)c1ccccc1	none (no result: Vif imaging)
CCOC(=O)CNC(=O)N1CCCC(C(=O)c2ccc3c(c2)OCO3)C1 (configuration not stated)	FGF22 binding 43
CCc1ccc(/C=N/NC(=O)c2cc(-c3ccncc3)nc3ccccc23)s1	none (no result: FGF22 binding, CFTR F508del cor)
NC(=O)COc1ncnc2scc(-c3ccc(F)cc3)c12	none
Cc1noc(C)c1NC(=O)N(C)C[C@@H]1Oc2ccc(NC(=O)Nc3ccc(C(F)(F)F)cc3)cc2C(=O)N([C@@H](C)CO)C[C@H]1C	none (no result: Vif imaging)
CC(C)NC(=O)Nc1ccc2c(c1)C(=O)N([C@H](C)CO)C[C@H](C)[C@H](CN(C)C(=O)C1CCCCC1)OCCCC[C@H](C)O2	none (no result: FGF22 binding, Vif imaging)
CCOc1cc(/C=N/NC(=O)c2cccc(S(=O)(=O)N3CCCC3)c2)ccc1OCC(=O)N(C)C	none
Cc1cc(=O)oc2cc(OC(=O)c3cncc(Br)c3)ccc12	FGF22 binding 43.9
COc1cc(NC(=O)c2cccc([N+](=O)[O-])c2)ccc1NC(=O)c1ccco1	FGF22 binding 44
Cc1ccc(S(=O)(=O)N(C)C[C@H]2Oc3ccc(NS(=O)(=O)c4ccc(F)cc4)cc3C(=O)N([C@H](C)CO)C[C@@H]2C)cc1	none (no result: Vif imaging)
Cc1cc(Cl)n2c(nc3ccccc32)c1C#N	none
Cc1ccc(Cn2cc(/C=N/NC(=O)Cc3nnc(NC(=O)c4ccc(C)cc4)s3)c3ccccc32)cc1	FGF22 binding 43
O=C(NN=Cc1ccccc1OC(F)F)c1cccc(S(=O)(=O)N2CCCC2)c1	none
Nc1c(Br)cc(Br)c2c1C(=O)c1c(cccc1S(=O)(=O)O)C2=O	FGF22 binding 43.5
CO[C@@H]1CN(C)C(=O)c2cc(NC(=O)c3ccno3)ccc2OC[C@@H](C)NC[C@@H]1C	none (no result: Vif imaging)
CCCn1c(N)c(C(=O)CSc2nnc(C3CC3)n2C2CC2)c(=O)[nH]c1=O	FGF22 binding 43.0
NC(=O)CC(NC(=O)c1ccc(Br)cc1)c1ccc(NC2CCCCC2)c([N+](=O)[O-])c1 (configuration not stated)	none
Nc1cc(C(=O)O)c(N)c2c1C(=O)c1ccccc1C2=O	none (no result: FGF22 binding, CFTR F508del cor)
Cc1ccccc1-n1c(SCC(=O)N2CCC(C(=O)O)CC2)nnc1-c1ccncc1	none
COC(=O)c1ccc(Oc2c(C)oc3cc(OCc4cnn(-c5ccccc5)c4)ccc3c2=O)cc1	none (no result: FGF22 binding, CFTR F508del cor)
C[C@H]1CN([C@@H](C)CO)C(=O)c2cc(-c3ccncc3)cnc2O[C@@H]1CN(C)C(=O)CN1CCOCC1	none (no result: Vif imaging)
O=C(COC(=O)c1ccc(O)cc1)Nc1cc(C(F)(F)F)ccc1Cl	none
CCOC(=O)c1nc(Nc2ccc(N3CCOCC3)cc2)c2ccccc2n1	none
O=C(C[C@H]1CC[C@H]2[C@@H](COC[C@@H](O)CN2C(=O)Nc2cccc(F)c2)O1)NCc1ccccc1Cl	none (no result: Vif imaging)
CCN1/C(=C2/SC(=S)NC2=O)Sc2ccccc21	FGF22 binding 43 (no result: Vif imaging)
